# Values without a mark were called inactive. Records with an inconclusive call do not appear. Where a call stands in place of a potency, no number is given. Active and inactive are the calls of the source. Calls come from the whole dose curve; as a rule, active = well fitted curve in the direction sought with a large enough effect in the repeat runs; inconclusive = weak or mixed curves; inactive = no such curve, though single readings can be large; an effect the other way counts as inactive or inconclusive.
# Tests used:
# [1] = qHTS RealTime-Glo MT Cell Viability Assay in HepG2 cells - 8 hour (AID 1224873); note: nearly all actives have a fitted effect of over 55% in size
# Method in brief: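 HepG2 cells mixed with RealTime-Glo MT reagents (NanoLuc plus cell-permeant prosubstrate) were seeded at 600 cells/well, incubated 5 h at 37 C/5% CO2, then pinned with compounds in DMSO; nonlytic luminescence tracked viability during 40 h treatment.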
# [2] = qHTS RealTime-Glo MT Cell Viability Assay in HEK293 cells - 40 hour (AID 1224874); settings: RealTime-Glo luminescence; max response: stronger effect = lower value; note: nearly all actives have a fitted effect of over 50% in size; note: potency is the fitted concentration of half-maximal effect
# Method in brief: (§1)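 Cells were seeded together with NanoLuc luciferase and a prosubstrate that viable cells reduce to a luciferase substrate. After a 5 h incubation at 37 C/5% CO2, compounds were added and luminescence was measured repeatedly during 40 h of treatment.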
# [3] = A CellTox Green Cytotoxicity Assay to monitor cytotoxicity in HEK293 cells - 24 hour (AID 1224875); note: series mostly up to about 77 µM; nearly all actives have a fitted effect of over 45% in size
# Method in brief: (§2)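 Nonlytic real-time cytotoxicity: HEK293 + CellTox Green reagent plated, 5 h preincubation, pintool compound addition (23 nL in DMSO), 37 C for 40 h, fluorescence measured at successive time points.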
# [4] = qHTS RealTime-Glo MT Cell Viability Assay in HepG2 cells - 32 hour (AID 1224877); note: nearly all actives have a fitted effect of over 55% in size
# Method in brief: (§3)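 HepG2 cells (600/well) were dispensed with RealTime-Glo reagents, incubated 5 h at 37 °C, then treated with compounds in DMSO for up to 40 h. Nonlytic NanoLuc luminescence reflecting viable cells was read at each stated time point.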
# [5] = qHTS RealTime-Glo MT Cell Viability Assay in HEK293 cells - 0 hour (AID 1224880); note: top concentration of the series differs between compounds; nearly all actives have a fitted effect of over 45% in size
# Method in brief: as §1
# [6] = A CellTox Green Cytotoxicity Assay to monitor cytotoxicity in HEK293 cells - 32 hour (AID 1224881); note: nearly all actives have a fitted effect of over 40% in size
# Method in brief: as §2
# [7] = A CellTox Green Cytotoxicity Assay to monitor cytotoxicity in HepG2 cells - 0 hour (AID 1224882); note: nearly all actives have a fitted effect of over 35% in size
# Method in brief: (§4)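 Read-out is fluorescence of a cyanine dye excluded from live cells that stains DNA of dead HepG2 cells, with signal proportional to cytotoxicity. Plates were read at 0, 8, 16, 24, 32 and 40 h after compound addition.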
# [8] = A CellTox Green Cytotoxicity Assay to monitor cytotoxicity in HEK293 cells - 8 hour (AID 1224884); note: nearly all actives have a fitted effect of over 35% in size
# Method in brief: as §2
# [9] = qHTS RealTime-Glo MT Cell Viability Assay in HepG2 cells - 16 hour (AID 1224885); note: nearly all actives have a fitted effect of over 50% in size
# Method in brief: as §3
# [10] = qHTS RealTime-Glo MT Cell Viability Assay in HEK293 cells - 24 hour (AID 1224886); note: top concentration of the series differs between compounds; nearly all actives have a fitted effect of over 50% in size
# Method in brief: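 HEK293 cells seeded with NanoLuc/prosubstrate reagent, rested 5 h at 37 C, then dosed and kept at 37 C up to 40 h. Nonlytic real-time luminescence from viable cells read at 0, 8, 16, 24, 32 and 40 h.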
# [11] = qHTS RealTime-Glo MT Cell Viability Assay in HEK293 cells - 8 hour (AID 1224887); note: top concentration of the series differs between compounds; nearly all actives have a fitted effect of over 50% in size
# Method in brief: as §1
# [12] = A CellTox Green Cytotoxicity Assay to monitor cytotoxicity in HEK293 cells - 16 hour (AID 1224888); note: nearly all actives have a fitted effect of over 35% in size
# Method in brief: as §2
# [13] = qHTS RealTime-Glo MT Cell Viability Assay in HepG2 cells - 0 hour (AID 1224889); note: nearly all actives have a fitted effect of over 50% in size
# Method in brief: as §3
# [14] = qHTS assay to identify small molecule antagonists of the estrogen receptor alpha (ER-alpha) signaling pathway using the BG1 cell line in the presence of 0.1 nM 17-beta-estradiol - cell viability counter screen (AID 1259241); note: nearly all actives have a fitted effect of over 40% in size
# Method in brief: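 Cytotoxicity counter-screen: live-cell protease activity measured by fluorescence (30 min reagent step) in the same wells. Cells were VM7Luc4E2 with endogenous ER-alpha and ERE-driven luciferase, treated 22 hr at 37C alongside 0.1 nM 17beta-estradiol final.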
# [15] = qHTS assay to identify small molecule antagonists of the androgen receptor (AR) signaling pathway using the MDA cell line in the presence of 0.5 nM R1881 - cell viability counter screen (AID 1259242); note: nearly all actives have a fitted effect of over 45% in size
# Method in brief: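 Counter screen for cytotoxicity run in the same wells as the AR antagonist reporter screen: MDA-kb2 cells were treated 16 hr with test compounds and 0.5 nM R1881, then live-cell protease activity was measured by fluorescence.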
# [16] = A CellTox Green Cytotoxicity Assay to monitor cytotoxicity in HepG2 cells - 16 hour (AID 1224876); note: nearly all actives have a fitted effect of over 45% in size
# Method in brief: as §4
# [17] = A CellTox Green Cytotoxicity Assay to monitor cytotoxicity in HepG2 cells - 24 hour (AID 1224878); note: nearly all actives have a fitted effect of over 45% in size
# Method in brief: as §4
# [18] = A CellTox Green Cytotoxicity Assay to monitor cytotoxicity in HepG2 cells - 32 hour (AID 1224883); note: nearly all actives have a fitted effect of over 50% in size
# Method in brief: as §4
# [19] = A CellTox Green Cytotoxicity Assay to monitor cytotoxicity in HepG2 cells - 8 hour (AID 1224890); note: nearly all actives have a fitted effect of over 45% in size
# Method in brief: as §4
# [20] = A CellTox Green Cytotoxicity Assay to monitor cytotoxicity in HepG2 cells - 40 hour (AID 1224879); note: nearly all actives have a fitted effect of over 40% in size
# Method in brief: as §4
smiles,measurement,setting,value
Cc1c(N)c(=O)n(-c2ccccc2)n1C,outcome,[1],inactive
same,max response,[2],-5.41%
same,outcome,[3],inactive
same,Potency,[4],inactive
same,Potency,[5],inactive
same,outcome,[6],inactive
same,Potency,[7],inactive
same,outcome,[8],inactive
same,outcome,[9],inactive
same,Potency,[10],inactive
same,Potency,[11],inactive
same,outcome,[12],inactive
same,Potency,[13],inactive
same,outcome,[14],inactive
same,outcome,[15],inactive
Nc1ccn([C@@H]2O[C@H](CO)[C@@H](O)C2(F)F)c(=O)n1,outcome,[1],inactive
same,Potency,[2],756 nM (active)
same,outcome,[3],inactive
same,outcome,[16],inactive
same,Potency,[4],inactive
same,outcome,[17],inactive
same,Potency,[5],inactive
same,outcome,[6],inactive
same,Potency,[18],inactive
same,outcome,[8],inactive
same,outcome,[9],inactive
same,outcome,[12],inactive
same,Potency,[13],inactive
same,outcome,[19],inactive
same,outcome,[14],inactive
same,outcome,[15],inactive
COc1cc(C(=O)OC(COCCC(C)C)CN2CCOCC2)cc(OC)c1OC (configuration not stated),outcome,[1],inactive
same,outcome,[3],inactive
same,outcome,[16],inactive
same,Potency,[4],inactive
same,outcome,[17],inactive
same,Potency,[20],inactive
same,Potency,[5],inactive
same,outcome,[6],inactive
same,Potency,[7],inactive
same,Potency,[18],inactive
same,outcome,[8],inactive
same,outcome,[9],inactive
same,Potency,[10],inactive
same,Potency,[11],inactive
same,Potency,[13],inactive
same,outcome,[19],inactive
same,outcome,[14],inactive
same,outcome,[15],inactive
c1ccc(CCc2ccccc2)cc1,outcome,[1],inactive
same,max response,[2],-4.4%
same,Potency,[4],inactive
same,Potency,[5],inactive
same,Potency,[7],inactive
same,outcome,[8],inactive
same,Potency,[10],inactive
same,Potency,[11],inactive
same,outcome,[12],inactive
same,Potency,[13],inactive
same,outcome,[14],inactive
same,outcome,[15],inactive
CCCCS(=O)(=O)N[C@@H](Cc1ccc(OCCCCC2CCNCC2)cc1)C(=O)O,outcome,[1],inactive
same,max response,[2],-0.348%
same,outcome,[16],inactive
same,Potency,[4],inactive
same,outcome,[17],inactive
same,Potency,[20],inactive
same,Potency,[5],inactive
same,Potency,[18],inactive
same,outcome,[8],inactive
same,outcome,[9],inactive
same,Potency,[11],inactive
same,outcome,[12],inactive
same,Potency,[13],inactive
same,outcome,[19],inactive
same,outcome,[14],inactive
same,outcome,[15],inactive
CCCCCCCCCC[N+](C)(C)[O-],outcome,[1],inactive
same,max response,[2],-6.97%
same,outcome,[3],inactive
same,Potency,[4],inactive
same,Potency,[5],inactive
same,outcome,[6],inactive
same,Potency,[7],inactive
same,outcome,[8],inactive
same,outcome,[9],inactive
same,Potency,[10],inactive
same,Potency,[11],inactive
same,outcome,[12],inactive
same,Potency,[13],inactive
same,outcome,[19],inactive
same,outcome,[14],inactive
same,outcome,[15],inactive
COc1cc(C)nc(-n2nc(C)cc2OC)n1,outcome,[1],inactive
same,outcome,[3],inactive
same,outcome,[16],inactive
same,Potency,[4],inactive
same,outcome,[17],inactive
same,Potency,[20],inactive
same,Potency,[5],inactive
same,outcome,[6],inactive
same,Potency,[7],inactive
same,Potency,[18],inactive
same,outcome,[8],inactive
same,outcome,[9],inactive
same,Potency,[10],inactive
same,Potency,[11],inactive
same,outcome,[12],inactive
same,Potency,[13],inactive
same,outcome,[19],inactive
same,outcome,[14],inactive
same,outcome,[15],inactive
C=CCCCCCCCCC(=O)OCC,outcome,[1],inactive
same,max response,[2],3.1%
same,outcome,[3],inactive
same,outcome,[16],inactive
same,Potency,[4],inactive
same,outcome,[17],inactive
same,Potency,[5],inactive
same,outcome,[6],inactive
same,Potency,[7],inactive
same,Potency,[18],inactive
same,outcome,[9],inactive
same,Potency,[10],inactive
same,Potency,[11],inactive
same,Potency,[13],inactive
same,outcome,[19],inactive
same,outcome,[15],inactive
CCCn1cc[n+](C)c1C,outcome,[1],inactive
same,max response,[2],0.77%
same,outcome,[3],inactive
same,outcome,[16],inactive
same,outcome,[17],inactive
same,Potency,[20],inactive
same,Potency,[5],inactive
same,outcome,[6],inactive
same,Potency,[18],inactive
same,outcome,[8],inactive
same,outcome,[9],inactive
same,Potency,[10],inactive
same,Potency,[11],inactive
same,outcome,[12],inactive
same,Potency,[13],inactive
same,outcome,[19],inactive
same,outcome,[14],inactive
same,outcome,[15],inactive
C[N+]1(C)CCCC(OC(=O)C(O)(c2ccccc2)c2ccccc2)C1 (configuration not stated),outcome,[1],inactive
same,outcome,[3],inactive
same,outcome,[16],inactive
same,Potency,[4],inactive
same,outcome,[17],inactive
same,Potency,[20],inactive
same,Potency,[5],inactive
same,outcome,[6],inactive
same,Potency,[7],inactive
same,Potency,[18],inactive
same,outcome,[8],inactive
same,outcome,[9],inactive
same,Potency,[10],inactive
same,Potency,[11],inactive
same,outcome,[12],inactive
same,Potency,[13],inactive
same,outcome,[19],inactive
same,outcome,[14],inactive
same,outcome,[15],inactive
CC(C)C(=O)OC(=O)C(C)C,outcome,[1],inactive
same,max response,[2],3.07%
same,outcome,[3],inactive
same,outcome,[16],inactive
same,Potency,[4],inactive
same,outcome,[17],inactive
same,Potency,[5],inactive
same,outcome,[6],inactive
same,Potency,[7],inactive
same,Potency,[18],inactive
same,outcome,[8],inactive
same,Potency,[10],inactive
same,Potency,[11],inactive
same,outcome,[12],inactive
same,Potency,[13],inactive
same,outcome,[15],inactive
Cc1ccc(C(=O)c2ccc(CC(=O)O)n2C)cc1,outcome,[1],inactive
same,max response,[2],1.68%
same,outcome,[3],inactive
same,Potency,[4],inactive
same,Potency,[5],inactive
same,outcome,[6],inactive
same,outcome,[8],inactive
same,Potency,[10],inactive
same,Potency,[11],inactive
same,outcome,[12],inactive
same,Potency,[13],inactive
same,outcome,[14],inactive
same,outcome,[15],inactive
COc1cccc(OC)c1C(=O)N[C@@H]1C(=O)N2[C@@H]1SC(C)(C)[C@@H]2C(=O)O,outcome,[1],inactive
same,max response,[2],4.53%
same,outcome,[3],inactive
same,outcome,[16],inactive
same,Potency,[4],inactive
same,outcome,[17],inactive
same,Potency,[5],inactive
same,outcome,[6],inactive
same,Potency,[18],inactive
same,outcome,[8],inactive
same,Potency,[10],inactive
same,Potency,[11],inactive
same,outcome,[12],inactive
same,Potency,[13],inactive
same,outcome,[19],inactive
same,outcome,[14],inactive
same,outcome,[15],inactive
CC1OC1C1CCC2(C)OC2C1 (configuration not stated),outcome,[1],inactive
same,max response,[2],1.23%
same,outcome,[3],inactive
same,Potency,[4],inactive
same,Potency,[5],inactive
same,outcome,[6],inactive
same,Potency,[7],inactive
same,outcome,[8],inactive
same,Potency,[10],inactive
same,Potency,[11],inactive
same,outcome,[12],inactive
same,Potency,[13],inactive
same,outcome,[14],inactive
same,outcome,[15],inactive
CNC(=O)Nc1ccc(Cl)c(Cl)c1,outcome,[1],inactive
same,max response,[2],-26.8%
same,outcome,[3],inactive
same,outcome,[16],inactive
same,Potency,[4],inactive
same,outcome,[17],inactive
same,Potency,[5],inactive
same,outcome,[6],inactive
same,Potency,[18],inactive
same,outcome,[8],inactive
same,outcome,[9],inactive
same,Potency,[10],inactive
same,Potency,[11],inactive
same,outcome,[12],inactive
same,Potency,[13],inactive
same,outcome,[14],inactive
same,outcome,[15],inactive

# Reference: PubChem BioAssay (Tox21)
